Hits are enriched below; roughly 4.9% of the tested compounds scored in any of these assays.
tim10-1 inh = growth inhibitors of tim10-1 mutant yeast, primary screen, luminescence, uHTS. inhibition, % at 20 µM. S. cerevisiae tim10-1 ts strain growth, BacTiter-Glo, 24 h. AID 463190, 2010. actives 2.2% (n = 330,000);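 active = inhibition of at least 40%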;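 note: mutant grown at 25 °C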
SKKanGAS inh = S. pyogenes SKKanGAS growth inhibitors in kanamycin, primary screen, streptokinase expression inhibitor project, SKKanGAS strain, BacTiter-Glo luminescence. 6 h. inhibition, % at 7.5 µM. actives 1.3% (n = 300,000). AID 1662, 2009;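 active = mean replicate score, as percent of positive control median, at least 50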;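 note: strain carries kanamycin resistance gene driven by streptokinase promoter and grows in 40 µg/ml kanamycin; loss of luminescence reflects streptokinase promoter inhibition or plain growth inhibition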
TIM10 inh = growth inhibitors of isogenic TIM10 control yeast, primary screen, counter-screen for tim10-1 yeast inhibitor project, luminescence, uHTS | S. cerevisiae TIM10 strain growth, BacTiter-Glo luminescence, 24 h | inhibition, % at 10 µM | actives 1.4% (n = 330,000) | AID 463195, 2010;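 active = inhibition of 40% or more at the single tested concentration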;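 note: wild-type TIM10 isogenic control strain grown at permissive 25 °C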
NALP1 yeast inh = NALP1 inflammasome inhibitors in reconstituted yeast, colorimetric, S. cerevisiae, triplicate retest. S. cerevisiae NALP1/ASC/caspase-1 growth, X-gal OD620, 72 h. inhibition, % at 10 µM. actives 0.61% (n = 280,000). AID 2071, 2009; in the data active = inhibition mostly above about 24%, no sharp cut-off; inactive = mostly below about 32%
NLRP3 yeast inh = NALP3 inflammasome inhibitors in reconstituted yeast, primary screen, luminescence, uHTS; AID 2825, 2010; inhibition, % at 10 µM; actives 0.39% (n = 330,000); Yeast reconstituted NLRP3/ASC/caspase-1, beta-gal luminescence, 24 h;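 active = inhibition of 50% or more; inactive = inhibition below 50%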
tim23-1 inh = growth inhibitors of tim23-1 mutant yeast, primary screen, luminescence, uHTS; S. cerevisiae tim23-1 growth, BacTiter-Glo luminescence, 24 h; inhibition, % at 20 µM; actives 1.3% (n = 330,000); AID 463212, 2010;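 active = growth inhibition of the mutant yeast at or above 50%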;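 note: temperature-sensitive mutant grown at 25 °C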
tim23-1 conf = tim23-1 mutant yeast growth inhibitors, confirmation, luminescence, single concentration | shares compounds with tim23-1 inh | S. cerevisiae tim23-1 growth, BacTiter-Glo luminescence, 24 h | inhibition, % at 20 µM | actives 83% (n = 4,400) | AID 463218, 2010;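 active = inhibition above about 39% in either of two replicate wells at 20 µM, limit read from the data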;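 note: temperature-sensitive tim23-1 mutant grown at 25 °C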
A number is an active result; – = inactive; · = no result given.

SMILES	tim10-1 inh	SKKanGAS inh	TIM10 inh	NALP1 yeast inh	NLRP3 yeast inh	tim23-1 inh	tim23-1 conf
S=C(Nc1ccc(Nc2ccccc2)cc1)Nc1ccccn1	–	66.0	–	–	–	51.6	–
O=C1C(=O)N(C2CCS(=O)(=O)C2)C(c2cccc(O)c2)/C1=C(/O)c1ccc(Cl)cc1 (configuration not stated)	–	–	–	–	–	–	·
O=C(OCc1ccc(F)cc1)c1cc(=O)c2ccccc2o1	–	–	–	–	–	93.9	–
CCCCNC(=S)N/N=C/c1cc(C)ccc1C	–	–	–	–	–	53	42
N#C/C(=C\c1ccc(Cl)cc1)C(=O)NC1CC1	–	–	–	·	–	56	52
CC(=O)Nc1ccc(Br)c2ccccc12	–	–	–	–	–	–	·
CCc1ccc(NC(=O)Nc2ccsc2C(=O)OC)cc1	–	–	–	–	–	56	57
CCCCn1c(N)c(N(CC(C)C)C(=O)c2ccc(S(=O)(=O)N3CCCCC3)cc2)c(=O)[nH]c1=O	–	–	–	·	–	–	·
Cc1nnc(NC(=O)c2cc(S(=O)(=O)N3CCCCC3)ccc2Cl)s1	–	–	–	–	–	–	·
COc1cccc(NC(=O)Nc2ccncc2)c1	–	–	–	–	–	–	·
CS(=O)(=O)N(CCC#N)Cc1ccco1	–	–	–	–	–	–	·
C/C(=N\Nc1ccc(Cl)cc1)c1ccncc1	–	–	–	–	–	54.5	–
NS(=O)(=O)c1cc(C(=O)Nc2ccc3c(c2)CCC3)ccc1Cl	–	–	–	–	–	–	·
CC(C)Oc1cccc(C(=O)C2CCCN(C(=O)c3ccc4c(c3)OCO4)C2)c1 (configuration not stated)	–	–	–	–	–	–	·
CCCN1C(=O)c2ccc(C(=O)NCc3ccco3)cc2C1=O	–	–	–	–	–	–	·
N#C/C(=C\c1c[nH]c2ccccc12)c1nnc2n1CCCCC2	–	–	–	–	–	–	·
CC1CCN(CCCNC(=O)Cn2ncc3c([nH]c4ccccc43)c2=O)CC1	–	–	–	–	–	–	·
CCC1CN(C(=O)NCc2ccc(C)cc2)c2ccccc2O1 (configuration not stated)	–	–	–	–	–	–	·
Cn1c(CCNC(=O)c2ccccc2F)nnc1SCC(=O)Nc1nncs1	–	–	–	–	–	–	·
CCOC(=O)C1=C(C)N(CCCC(=O)O)C(=O)NC1c1ccccc1OC(=O)c1cccs1 (configuration not stated)	–	–	–	·	–	–	·
CC1CCCC(NC(=O)Cc2ccc(Br)cc2)C1C (configuration not stated)	–	–	–	–	–	–	·
CCCc1nn(-c2ccccc2)c2c1C(c1cccs1)C(C#N)=C(N)O2 (configuration not stated)	–	–	–	–	–	51	44
Cc1ccc(NC(=O)c2cc(S(=O)(=O)N3CCCC3)cn2C)cc1	–	–	–	–	–	–	·
CCCCN(C(=O)c1ccc(C)c(S(=O)(=O)N2CCOCC2)c1)c1c(N)n(CC(C)C)c(=O)[nH]c1=O	–	–	–	·	–	–	·
O=c1cc(-c2cccc(Br)c2)nc(-c2ccccc2F)o1	–	–	–	–	–	63.4	56.6
SMILES	tim10-1 inh	SKKanGAS inh	TIM10 inh	NALP1 yeast inh	NLRP3 yeast inh	tim23-1 inh	tim23-1 conf
Cc1cc(C)n(-c2nc3ccccc3c(=O)n2OCc2ccc(Cl)cc2)n1	–	–	–	–	–	52	51
CCn1c(N2CCN(S(=O)(=O)c3ccc(F)cc3)CC2)nc2ccccc21	–	–	–	–	–	–	·
COCCCNC(=O)CSc1nc2cc(S(=O)(=O)N3CCCCC3)ccc2o1	–	–	–	·	–	–	·
Brc1ccc(OCc2nc(-c3ccccn3)n[nH]2)cc1	–	–	–	–	–	52	53
O=C(NN1C(=O)c2cc(Br)ccc2NC1c1cc(Br)cc(Br)c1O)c1ccncc1 (configuration not stated)	–	59	–	57	–	68	74
COc1ccc(OC)c(-c2csc(NC(=O)Cc3ccc(F)cc3)n2)c1	–	–	–	–	–	55	43
COc1ccc([C@H]2CC(=O)C=C(C#CC(C)(C)C)C2)cc1	–	·	–	·	–	–	·
COC(=O)c1cc2ccccc2c(-c2c(O)ccc3ccccc23)c1O	–	–	–	–	–	69.5	–
COc1cccc(-c2sc3ccccc3c2-c2ccc(OCCN3CCCCC3)cc2)c1	–	·	–	·	–	70.4	–
CCc1nnc(N/N=C/c2cc(Br)c(O)cc2O)n1N	–	–	–	–	–	–	·
COCCn1c(SCC(=O)Nc2cccc(C)c2)nnc1C(C)C	–	–	–	–	–	50.1	–
CC(C)(C)NC(=O)CSc1nc(-c2ccc(F)cc2)cs1	–	–	–	–	–	77	–
Cc1ccccc1OCC(=O)OCC(=O)NCCc1ccccc1	–	·	–	·	–	–	·
O=C1/C(=C\c2ccc(O)cc2)SC(=S)N1Cc1ccccc1	–	–	–	–	–	55	–
COc1ccc(S(=O)(=O)N2CCN(Cc3cccc(Cl)c3)CC2)cc1	–	–	–	–	–	51	53
CC(C)c1nc(NCCO)c(C#N)c2c1CCCC2	–	–	–	–	–	54	39
O=S(=O)(Cc1ccc(Cl)cc1)Nc1ccc2c(c1)OCO2	–	–	–	–	–	59	49
Cn1c(C=O)c(-c2ccc3c(c2)OCCO3)c2ccccc21	–	·	–	·	–	53	53
CC(=O)Nc1ncnc2c1c(-c1ccc(Cl)cc1)nn2C(C)(C)C	–	–	–	42	–	52	48
O=C1c2ccccc2C(=O)N1c1nc(-c2cccs2)cs1	–	–	–	–	–	77	41
COc1ccc(C(O)P(=O)(OCCC(C)C)c2ccc(N(C)C)cc2)cc1OC (configuration not stated)	–	–	–	–	–	–	·
CCn1cc(Br)c(C(=O)Nc2cccc(Cl)c2)n1	–	–	–	–	–	59	52
Oc1ccc(/C=N/N(c2ccccc2)c2ccccc2)cc1O	–	–	–	–	–	68.4	44.6
CCc1ccc2c(c1)/C(=C/C(=O)c1cccs1)C(=O)N2	–	–	–	–	–	54	–

Compound activity: PubChem BioAssay, several laboratories
